From PubChem
This is one part of a sample in which hits are shown more often than they occur.
Dicer processing: inhibitors of Dicer pre-microRNA processing, primary screen, biochemical, cat-ELCCA, chemiluminescence; AID 1347074, 2019; z-score at 25 µM; hit rate 6% among 47,000; cat-ELCCA pre-miR-21 Dicer processing; stronger effect = higher value; in the data active means z-score above about 3, passing the limit was not always enough;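 further: plate controls were vehicle for no effect and no enzyme for full effect; higher signal means more uncleaved substrate so more Dicer inhibition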
The depositor's hits bear a star.

SMILES	Dicer processing
CCOC(=O)CSc1nc2ccccc2[nH]1	-0.04
CC1(C)CC(=O)C2=C(C1)OC1=C(C(=O)CC(C)(C)C1)C2c1ccc(Br)cc1	0.76
COc1ccc(C2CC(c3cccc(OC)c3)n3nc(N)nc3N2)cc1 (centres undefined)	-0.08
C=CCn1c2ccccc2c2nnc(SCC(=O)Nc3ncc([N+](=O)[O-])s3)nc21	0.77
Cc1ccc(CSC2NCC(C)N2)cc1C (centres undefined)	-1.9
O/N=C/c1cnc(-c2ccccc2)[nH]1	0.23
Cc1ccc(N2C(=O)c3oc4ccccc4c(=O)c3C2c2cccc(O)c2)nc1 (centres undefined)	1.1
COC(=O)C(O)(NC(=O)c1ccc(C)cc1)C(F)(F)F (centres undefined)	-0.6
Cc1ccc(C(=O)CSc2nc3ccccc3c(=O)[nH]2)cc1C	-0.87
Cc1coc(C)c1C(=O)CC1(O)C(=O)N(Cc2ccccc2)c2ccc(Br)cc21 (centres undefined)	3.8*
O=[N+]([O-])c1cccnc1N1CCSCC1	-0.78
C=C(C)c1cccc(C(C)(C)NC(=O)N2CCN(c3ccccn3)CC2)c1	1.4
CCNc1nc2c(ncn2[C@H]2C[C@H](O)[C@@H](CO)O2)c(=O)[nH]1	0.15
O=S(=O)(Nc1ccc(OCc2ccccc2)cc1)c1ccc2c(c1)OCCO2	3.4*
Cc1cc(N2C(=O)C3C4C=CC(C4)C3C2=O)no1 (centres undefined)	3.7*
Cc1cc(NS(=O)(=O)c2ccc(Nc3nc(-c4ccc(Cl)cc4)cs3)cc2)no1	2.9
O=C(O)CCCC(=O)Nc1ccc(Oc2ncnc3cc(Cl)ccc23)nc1	-0.04
Cc1ccc(C(=O)CSc2ncn[nH]2)cc1C	1.1
O=C(Nc1ccc(N2CCOCC2)cc1)c1ncn[nH]1	2
CCc1ccccc1NC(c1ccccn1)c1ccc2cccnc2c1O (centres undefined)	8*
CC1=CC(C)(C)N(C(=O)CSc2nncn2C)c2ccccc21	0.89
c1ccc(CCc2nnc3c4c5c(sc4ncn23)CCCC5)cc1	0.1
Cc1c(CNC(=O)c2c([N+](=O)[O-])cnn2C)cnn1C	-1.3
N#Cc1cnc(N2CCc3ccccc32)nc1N	-0.9
CCN1C(=O)C2(/C(=C(/O)c3ccc4c(c3)CC(C)O4)C(=O)C(=O)N2CCCN(C)C)c2ccccc21 (centres undefined)	4.3*
SMILES	Dicer processing
Cc1ccc(C(C)C)c(OCCN2C(=O)C(=O)c3cc(C)ccc32)c1	-0.65
Brc1ccccc1CN1CCN(Cc2ccco2)CC1	3
Cc1nn(-c2ccccc2)c(C)c1C(=O)O	8.4*
C=CCOC(=O)C1=C(C)NC2=C(C(=O)CCC2)C1c1cc(Cl)c(O)c(OC)c1 (centres undefined)	-0.51
O=S(=O)(Nc1nc(SCc2ccc(Cl)cc2)n[nH]1)c1ccccc1	-0.77
CC(=O)OC(C#N)[C@H]1O[C@@H]2OC(C)(C)O[C@@H]2[C@H]1OC(C)=O (some centres undefined)	0.89
CCCCNS(=O)(=O)c1cc2c(c([N+](=O)[O-])c1)-c1c(cc(S(=O)(=O)NCCCC)cc1[N+](=O)[O-])C2=O	1.5
Cc1c(-c2nnnn2-c2ccccc2)cnc2ccccc12	0.57
O=C(O)c1cccc2cccc(Sc3cccc4cccc(CO)c34)c12	-0.86
CCOc1cc(C2C(C(=O)OC)=C(C)NC3=C2C(=O)CC(c2ccccc2)C3)cc(Cl)c1O (centres undefined)	3.7*
CCc1ccc(Oc2coc3cc(OC(=O)C(C)C)ccc3c2=O)cc1	-0.73
Cc1ccccc1CN1C(=O)C(O)(CC(=O)c2cccs2)c2cc(Cl)ccc21 (centres undefined)	5.3*
COC(=O)C1=CC(C(=O)c2ccc(Cl)cc2)=NN(c2ccccc2)C1C(=O)OC (centres undefined)	2.6
CN=C(NC1CCCCC1)SCc1ccccc1	1.4
Nc1nc(SCC(=O)NCCN2CCOCC2)nc2sc3c(c12)CCCC3	0.61
Cc1cc(=O)n(-c2ccc([N+](=O)[O-])cc2)[nH]1	-3
CCOC(=O)C(OC(=O)Nc1ccccc1)C(OC(=O)Nc1ccccc1)C(=O)OCC (centres undefined)	1.9
O=C(Cc1ccccc1Br)OCC(=O)c1ccc(Br)cc1	-0.39
O=C(CSc1nccc(-c2cccs2)n1)Nc1ccccc1	-0.43
O=C1NNC(c2ccccc2)=N/C1=C/c1ccc(OCc2ccccc2)cc1	-0.29
CC1(C)CC(=O)C2=C(C1)Nc1ncnn1C2c1ccc(Cl)cc1 (centres undefined)	3.2*
O=C1c2cccc3c(N4CCCC4)ccc(c23)C(=O)N1c1ccccc1	2
NC(=O)c1ccc[n+]([C@@H]2O[C@H](COP(=O)([O-])OP(=O)(O)OC[C@H]3O[C@@H](n4cnc5c(N)ncnc54)[C@H](O)[C@@H]3O)[C@@H](O)[C@H]2O)c1	45
CCCCCn1c(N)c(C#N)c2nc3ccccc3nc21	-2
Cc1ccc(CC2CC(=O)N(Cc3ccco3)C2=O)cc1 (centres undefined)	3.6*
SMILES	Dicer processing
CC(c1ccccc1)n1c(OC(=O)N(C)C)nnc1SCC(=O)c1ccc2c(c1)OCCO2 (centres undefined)	3.6*
c1ccc(-c2nn3c(-c4ccccc4)nnc3c3ccccc23)cc1	4.5*
COC(=O)c1sc(N2C(=O)C(O)=C(C(=O)c3cccs3)C2c2ccc(Cl)cc2)nc1C (centres undefined)	3.8*
COC(=O)C1=NNC2C(=O)N(c3ccc(F)cc3)C(=O)C12 (centres undefined)	1.8
O=c1c2ccccc2cnn1-c1ccc(F)cc1	0.98
Cc1ccc(CCn2c(C)c(C)c3ccccc32)cn1	-0.56
